# Screening data deposited in PubChem by National Center for Advancing Translational Sciences (NCATS).
# CHX counter: counter-screen for Shiga toxin inhibitors: cycloheximide protein synthesis inhibition; cell reporter, cycloheximide protein synthesis inhibition counterscreen; max response, %; 12% of 300,000 active; AID 2314; in the data active = max response mostly above about 13%, no sharp cut-off; inactive = mostly below about 14%; also: read at 38.3 µM for the half of the compounds with a filed dose; 0% is about no effect
# HCMV inh: human cytomegalovirus inhibition; HFF cells, HCMV-luciferase reporter, 72 h; stronger effect = lower value; activity change, negative = inhibition, % at 57.5 µM; 4.5% of 410,000 active; AID 1259415; in the data active = activity change below about -60%; inconclusive = no clear call, values can overlap the other calls; inactive = above about -39%; also: % is scaled to controls: 0 for no effect and ±100 for the full control effect
#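 Compounds were evaluated in HFFs infected with an HCMV luciferase reporter virus (MOI 1 PFU/cell). Luciferase in lysates collected 72 h post infection served as the replication measure.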
# Shiga inhibitor: inhibitors of Shiga toxin in Vero cells; Vero cells, Shiga toxin protein synthesis inhibition reporter; inhibition, % at 38.7 µM; 9.2% of 290,000 active; in the data active = inhibition mostly above about 28%, no sharp cut-off; inactive = mostly below about 43%; also: 0% is about no effect
# Pf growth 96h: P. falciparum growth inhibition at 96 hours; Potency, µM (titrated, usually from 28.7 µM), for inactives: at the highest dose activity change, negative = inhibition, actives largely listed as inhibitors; P. falciparum luciferase reporter growth, 96 h; 6.9% of 320,000 active; AID 504834; also: potency is read from the fitted curve at half-maximal effect; % is scaled to controls: 0 for no effect and ±100 for the full control effect
#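 Parasite growth measured via integrated firefly luciferase reporter in P. falciparum. Infected erythrocytes at 2% hematocrit, 0.05% parasitemia final were treated 96 hours at 37 C under 5% CO2, and luminescence was read.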
# Pf growth 48h: P. falciparum growth inhibition at 48 hours (one generation); P. falciparum luciferase growth in erythrocytes, 48 h; Potency, µM (titrated, usually from 28.7 µM), for inactives: at the top dose activity change, negative = inhibition, most hits filed as inhibitors; 5.9% of 310,000 active; also: potency is read from the fitted curve at half-maximal effect; % is scaled to controls: 0 for no effect and ±100 for the full control effect
#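 Compounds are pin-transferred into medium, infected erythrocytes (2% hematocrit, 0.1% parasitemia final) are added, and plates sit one parasite generation at 37 C in 5% CO2. Detection reagent is then added and luminescence measured.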
# An asterisk follows results filed as active; i = inactive; ? = inconclusive; . = not tested or not shown; + = active, no number; ! = repeats disagree; [ ] = remark or other dose. The list is not random: actives were taken first. Their share in the collection is about 20%. Unless noted, calls follow the shape of the dose curve; as a rule, active = well fitted inhibition curve with a large enough effect; inconclusive = small, poorly fitted or top-dose-only effect, or another doubt; inactive = no such curve, though single readings can be large or run the other way.
SMILES,CHX counter,HCMV inh,Shiga inhibitor,Pf growth 96h,Pf growth 48h
CCCC(=O)c1ccc(N2CCCCCC2)c(F)c1,40*,12,68*,-23%,45%
c1ccc(-c2csc(NC3CCCCC3)n2)cc1,56*,-15,148*,-62%,6%
ClCCN1CCN(c2ccnc3cc(Cl)ccc23)CC1,-2,-40,-1,0.83µM*,0.83µM*
COc1ccc(NC(=O)C2=C(C)Nc3nc(SCc4ccccc4)nn3C2c2cc(OC)ccc2OC)cc1 (stereo unspecified),.,-82*,.,.,.
COc1ccc(NC(=O)CCC(=O)c2cccs2)c(OC)c1,31*,.,77*,-5%,12%
CCOc1ccccc1C1C(C(=O)Nc2ccccc2)=C(C)Nc2nc(SCC(=O)c3ccc(C)cc3)nn21 (stereo unspecified),.,-72*,.,.,.
Cc1c(C(=O)c2ccccc2)oc2ccc3ccccc3c12,51*,104,106*,i,270%
O=C1C(Cc2ccccc2)Nc2ncnc(N3CCOCC3)c2N1Cc1ccc(Cl)cc1 (stereo unspecified),.,?,.,0%,9.3µM*
COc1ccc(/C=N/OC(=O)Nc2ccccc2)cc1[N+](=O)[O-],33*,6,+,32%,47%
Cc1ccc(C)n1CCN1CCN(C(=O)CSc2nc3ccccc3nc2N2CCOCC2)CC1,-1,-2,12,-1%,12µM*
Nc1ccc(C(=O)Nc2cccc(N)c2)cc1,20*,16,77*,85%,72%
CCSc1nc2n(n1)C(c1ccc(Cl)cc1Cl)C(C(=O)Nc1ccccc1C)=C(C)N2 (stereo unspecified),.,-91*,.,.,.
CC1(C)Cc2c(cnn2-c2cccc(F)c2)C(NC(=O)c2csnn2)C1 (stereo unspecified),-1,25,-6,6.6µM*,39%
CCCCC(C(=O)NC1CCCC1)N(C(=O)c1snc(C(N)=O)c1N)c1ccc(F)cc1 (stereo unspecified),-4,-40,-11,5.9µM*,?
Cc1ccc(OC(C)C(=O)Nc2ccncc2)cc1C (stereo unspecified),-1,-13,.,?,?
COc1ccc(NC(=O)C2Cc3ccccc3O/C2=N\O)cc1 (stereo unspecified),51*,?,114*,-15%,-32%[0.00184 µM]
CN1Cc2ccccc2CC1CNCc1c(C(=O)N2CCCC2)nc2ccccn12 (stereo unspecified),-2,2,-7,-28%,3%
c1ccc(N2CCN(c3cnccn3)CC2)nc1,-7,-12,-11,31%,29%
CC(C)(C)c1ccc(S(=O)(=O)/N=C2\C=C(NS(=O)(=O)c3ccccc3)C(=O)c3ccccc32)cc1,0,-11,-6,3%,-8%
Nc1nc2c(-c3ccc(Br)cc3)nnn2c2ccccc12,49*,194,96*,252%,240%
O=C(Nc1ccc2oc(-c3cccc4ccccc34)nc2c1)c1ncn[nH]1,18*,96,27,?,.
c1ccc2c(c1)oc1c(NCC3CCCO3)ncnc12 (stereo unspecified),34*,-28,54*,19%,51%
O=C1c2cccnc2C(=O)N1Cc1ccccc1,-3,29,-4,-39%,-8%
O=S(=O)(c1ccccc1)N1CCN(c2ccnc3cc(Cl)ccc23)CC1,-3,?,-8,30%,?
Cc1ccc(NC(=O)c2nnn(-c3ccc4c(c3)OCCO4)c2N)cc1,37*,?,112*,-28%,147%
SMILES,CHX counter,HCMV inh,Shiga inhibitor,Pf growth 96h,Pf growth 48h
Cc1ccccc1NC(=S)NC(NC(=O)COc1ccccc1)C(Cl)(Cl)Cl (stereo unspecified),-3,-8,-14,?,-13%
Cc1cc(OCC(=O)OCC(=O)NC2CCS(=O)(=O)C2)ccc1Cl (stereo unspecified),.,-14,.,.,.
Cc1cccc(-n2c(O)c(/C=C3/C(c4ccccc4)=Nc4ccccc43)c(=O)[nH]c2=O)c1,20*,?,32*,12µM*,10µM*
Cc1ccc(-n2ncc(C(=O)Nc3ccc(Cl)cc3)c2C2CCNCC2)cc1C,-4,-70*,-16,?,?
CCCCCCCCCCC1=C(C)C(=O)C(OC)=C(OC)C1=O,-3,.,-13,.,.
CCCCNC(=O)N1CCN(c2ccnc3cc(Cl)ccc23)CC1,-2,.,-10,3.7µM*,4.7µM*
CC(=O)N(C(C)=O)c1ncn(C)c1S(=O)(=O)Nc1ccccc1,.,21,.,.,.
Cn1c(=O)oc2cc(S(=O)(=O)CCC(=O)N3CCN(c4cccc(Cl)c4)CC3)ccc21,.,4,.,.,.
NNC(=O)CNC(=O)c1cccc(Br)c1,30,-17,51,30%,35%
CCOc1ccc(CC(=O)C2=C(N3CCOCC3)CC(C)(C)CC2=O)cc1OCC,-2,-22,-8,6.6µM*,-14%
COc1cc(OC)c(C(=O)Oc2ccc3c(c2)OCO3)cc1OC,8,-1,-10,24%,-19%
Cc1cccc(NC(=O)c2ccc([N+](=O)[O-])s2)c1C,5,-66*,4,-85%,2.6µM*
CCc1ccc(NC(=O)c2ccc3c(c2)CCN3S(C)(=O)=O)cc1,.,5,.,.,.
Cc1ccc(CNC(=O)c2c(O)nc3ccccn3c2=O)cc1,.,-34,.,.,.
Cc1ccc(Oc2ncc(-c3ccc(Cl)cc3)cn2)cc1,6,-13,-24,27%,0%
CCSc1ncnc2c1sc1nc3c(cc12)COC(C)(C)C3,19*,55,29,0%,112%
N#C/C(C(=O)Oc1ccccc1)=C1\C=CC=CN1,44*,113,60*,i,250%
Cc1cccc(NS(=O)(=O)c2ccc(C(=O)NCC3(N4CCCCC4)CCCCC3)cc2)c1C,.,-35,.,0%,2.6µM*
Clc1ccc(CNc2ccc3nnc(-c4ccccc4)n3n2)cc1,-1,4,-10,57%,?
CCCCN1C(=O)c2[nH]nc(-c3ccccc3O)c2C1c1cc(Br)c(O)c(OC)c1 (stereo unspecified),.,-35,.,.,.
CCOC(=O)[C@]12CCC=C1N(Cc1ccco1)C(=O)[C@H](CC(=O)NCc1ccc(OC)c(OC)c1)C2,.,5,.,.,.
CC(NC(=O)C1CCN(S(=O)(=O)N2CCCCCC2)CC1)c1ccccc1 (stereo unspecified),17*,-32,-7,.,-30%
O=C(CSc1nc2c(c(=O)[nH]1)CCC2)Nc1cc(C(F)(F)F)ccc1Cl,.,3,.,.,.
Cc1ccccc1-n1nnnc1SCC(N)=O,-1,-4,9,-3%,21%
CCOC(=O)c1cc2c(s1)-c1c(C)cccc1OC2,51*,61,168*,?,.
COc1cc(OC)c2c(C)c(CC(=O)NCCc3ccccc3OC)c(=O)oc2c1,.,-1,.,.,.
Cc1ccc(-n2c(=O)c3sccc3n(CC(=O)NC3CCCCC3)c2=O)cc1,12,2,112*,-5%,-9%
CC(C)(C=O)C1=CC(=O)c2ccccc2C1=O,28*,0,25*,?,?
